Assay results: the supplement of paper PMC8269313

Tested on: 4T1
Experiment: % inhibition of 4T1 cell number vs DMSO control; higher = stronger growth inhibition
Conditions: 1 µM, 3 days
Procedure, shortened: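 4T1-H2B-GFP mouse breast cancer cells (3000 per well, 2% FBS medium) were seeded in 96-well imaging plates on plastic, denuded lung or mCAF1 fibroblast-derived matrix, Matrigel (15 μg/mL) or 0.2% gelatin; edge wells were left unused. After 16 h, kinase inhibitors were added at 1 μM final for 3 days. Plates were formalin-fixed, DAPI-stained and imaged on an INCell Analyzer 2200, and GFP-positive nuclei were counted. Percent inhibition of cell number was calculated relative to DMSO control.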

[1] = substrate: lung fibroblast-derived matrix
[2] = substrate: mCAF1 fibroblast-derived matrix

| SMILES | % inhibition of 4T1 cell number (substrate: Matrigel) [%] | % inhibition of 4T1 cell number (substrate: gelatin) [%] | % inhibition of 4T1 cell number [1] [%] | % inhibition of 4T1 cell number [2] [%] | % inhibition of 4T1 cell number (substrate: plastic) [%] |
| --- | --- | --- | --- | --- | --- |
| CCCC(=O)Oc1ccc2[nH]c(C(=O)c3cc4ccccc4[nH]3)cc2c1 [PDGF Receptor Tyrosine Kinase Inhibitor II] | -18.7 | -112 | -6.16 | 1.3 | -70.2 |
| COc1ccc2nc3n[nH]c(C)c3c(NCCOCCO)c2c1 | 28.3 | 44.2 | 1.01 | -1.22 | 23.2 |
| CC(C)[C@H](CO)Nc1nc(Nc2cc(N)cc(Cl)c2)c2ncn(C(C)C)c2n1 [Aminopurvalanol A] | 77.4 | 71.6 | -15.7 | 41.1 | 80.1 |
| CC[C@H](CO)Nc1nc(NCc2ccccc2)c2ncn(C(C)C)c2n1 [Roscovitine] | -1.22 | 53.1 | -2.74 | 3.56 | -18.8 |
| O=C(Nc1ccc(Cl)cc1)c1ccccc1NCc1ccncc1 [VEGF Receptor Tyrosine Kinase Inhibitor II] | 28.8 | -12.3 | 79.7 | 0.43 | 17.2 |
| O=c1c(O)c(-c2ccc(O)c(O)c2)oc2cc(O)c(O)c(O)c12 [Quercetagetin] | 28.5 | 52.6 | -6.29 | 36.1 | 48.4 |
| CO[C@H]1C[C@@H]2CC[C@@H](C)[C@@](O)(O2)C(=O)C(=O)N2CCCC[C@H]2C(=O)O[C@H]([C@H](C)C[C@@H]2CC[C@@H](O)[C@H](OC)C2)CC(=O)[C@H](C)/C=C(\C)[C@@H](O)[C@@H](OC)C(=O)[C@H](C)C[C@H](C)/C=C/C=C/C=C/1C [Rapamycin] | -18.4 | -32 | -0.258 | 23.7 | -50.8 |
| O=C(c1cc2cc(O)ccc2[nH]1)c1cc2cc(O)ccc2[nH]1 [Flt-3 Inhibitor II] | 13.9 | 26.6 | 23.8 | 22.7 | -36.1 |
| O=C1NCCc2[nH]c(-c3ccnc(-c4cnc5ccccc5c4)c3)cc21 [MK-2 Inhibitor III] | -42.1 | -5.86 | -4.6 | 4.98 | -48.3 |
| Cn1cc(C2=C(c3cn(CCCSC(=N)N)c4ccccc34)C(=O)NC2=O)c2ccccc21 | -9.32 | 35.1 | -2.42 | 48.6 | -25.7 |
| O=C1NC(=O)C(c2c[nH]c3ccccc23)=C1c1c[nH]c2ccccc12 [Bisindolylmaleimide IV] | 24.5 | -65.7 | 47.8 | 17.1 | -20.6 |
| CN1C(=O)C(c2c[nH]c3ccccc23)=C(c2c[nH]c3ccccc23)C1=O [Bisindolylmaleimide V] | 82.1 | 67 | -9.51 | -40.4 | 50.7 |
| CCCOc1ccc(/C=C2/SC(=O)NC2=O)cc1 [PIM1/2 Kinase Inhibitor VI] | 16.2 | 22.9 | 2.3 | -16.9 | -1.33 |
| O=c1cc(N2CCNCC2)oc2c(-c3ccccc3)cccc12 | -14.2 | -6.29 | -1.5 | 6.84 | -42.8 |
| O=C1c2ccccc2-c2n[nH]c3cccc1c23 [JNK Inhibitor II] | -51.1 | -11.8 | -2.64 | 27.7 | -62.6 |
| COc1cc2ncnc(Nc3ccc(Cl)cc3Cl)c2cc1OC [Ste11 MAPKKK Activation Inhibitor] | 42 | 66.8 | 0.704 | -27.6 | 36.1 |
| CN(C)S(=O)(=O)c1ccc2c(c1)/C(=C/c1cc3c([nH]1)CCCC3)C(=O)N2 | -10.2 | 2.33 | -16.4 | -22.1 | -51.8 |
| COc1cc(SC)ccc1C(=O)N1CCC(Cc2ccccc2)CC1 [p38 MAP Kinase Inhibitor VI, JX401] | -31.1 | 8.59 | -4.09 | 17 | -66.3 |
| Brc1c(Br)c(Br)c2n[nH]nc2c1Br [Casein Kinase II Inhibitor I] | 49.8 | 40.2 | 1.56 | -30.6 | 39.4 |
| CC[C@H](CO)Nc1nc(NCc2ccccc2O)c2ncn(C(C)C)c2n1 [Olomoucine II] | 13.3 | 23.4 | 19.8 | 13.3 | 23.7 |
| O=C1Cc2c([nH]c3ccc(Br)cc23)-c2ccccc2N1 [Kenpaullone] | -24.2 | -0.528 | 23.3 | 25.6 | -48.1 |
| CCCCc1c(-c2ccc(O)cc2)[nH]c2nccnc12 [Aloisine A] | 53.4 | 38 | 1.62 | -3.45 | 48.1 |
| CCOC(=O)c1c(C)[nH]c(/C=C2\C(=O)Nc3ccccc32)c1C [VEGF Receptor 2 Kinase Inhibitor I] | 21.5 | -34.8 | -12.5 | -29.2 | 16.8 |
